Measured values from PubChem BioAssay AID493113 (Johns Hopkins Ion Channel Center, 2011).
Measured potencies and affinities stand elsewhere. The source made the active and inactive calls.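 How the source made its calls: active means compound that boosts KCNQ2 potassium channel current at some tested dose and yields a dose response curve; inactive means no boost at any tested dose or no curve.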

molecular target: Potassium voltage-gated channel subfamily KQT member 2 (Rattus norvegicus) (UniProt O88943); assay: rat KCNQ2 current potentiators – automated patch clamp, KCNQ2-CHO cells, SAR follow-up (AID 493113); details: series mostly up to 30 µM
Sequence (O88943 whole entry, looked up): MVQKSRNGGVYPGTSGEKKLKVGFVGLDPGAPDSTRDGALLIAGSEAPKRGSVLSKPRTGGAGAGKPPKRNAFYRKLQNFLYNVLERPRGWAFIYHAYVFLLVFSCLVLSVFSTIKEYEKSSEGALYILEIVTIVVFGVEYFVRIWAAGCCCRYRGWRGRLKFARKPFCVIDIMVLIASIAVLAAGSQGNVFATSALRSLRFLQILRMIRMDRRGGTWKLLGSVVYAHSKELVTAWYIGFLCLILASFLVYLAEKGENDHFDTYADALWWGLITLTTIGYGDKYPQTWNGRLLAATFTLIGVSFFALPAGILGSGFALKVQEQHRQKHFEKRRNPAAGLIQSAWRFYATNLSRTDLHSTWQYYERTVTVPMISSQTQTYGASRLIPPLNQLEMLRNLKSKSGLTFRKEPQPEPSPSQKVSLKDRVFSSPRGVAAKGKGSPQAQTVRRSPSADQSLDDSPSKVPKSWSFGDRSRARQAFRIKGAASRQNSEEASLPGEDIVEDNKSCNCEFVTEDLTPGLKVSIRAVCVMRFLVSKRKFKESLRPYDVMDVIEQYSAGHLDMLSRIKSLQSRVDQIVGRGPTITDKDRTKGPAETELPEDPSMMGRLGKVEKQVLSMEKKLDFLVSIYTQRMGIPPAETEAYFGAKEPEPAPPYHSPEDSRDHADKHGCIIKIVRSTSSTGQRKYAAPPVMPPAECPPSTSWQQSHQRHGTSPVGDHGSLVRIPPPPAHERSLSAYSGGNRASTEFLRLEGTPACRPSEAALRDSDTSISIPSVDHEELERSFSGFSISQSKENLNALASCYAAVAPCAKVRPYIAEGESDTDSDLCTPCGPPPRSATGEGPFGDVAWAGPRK

outcome, inactive:
Cc1cc(C)c(NC(=O)C23CCC(C)(C(=O)O2)C3(C)C)c(C)c1 (configuration not stated)
O=C(Nc1ccc(F)cc1)C1CC2CCC1C2 (configuration not stated)
CCC(=O)Nc1c(C)cc(C)cc1C
O=C(Nc1ccccc1)C1CC2CCC1C2 (configuration not stated)
Cc1cc(C)c(NC(=O)C(C)(C)C)c(C)c1
Cc1cc(C)c(NC(=O)c2cc(C(F)(F)F)cc(C(F)(F)F)c2)c(C)c1
O=C(Nc1ccc(C(F)(F)F)cc1)C1CC2CCC1C2 (configuration not stated)
Cc1cc(C)c(NC(=O)C23CC4CC(CC(C4)C2)C3)c(C)c1
Cc1cc(C)c(NC(=O)c2ccc(Cl)c(Cl)c2)c(C)c1
Cc1ccc(C(=O)Nc2c(C)cc(C)cc2C)cc1
Cc1cc(C)c(NC(=O)c2ccc(C(F)(F)F)cc2)c(C)c1
CC(=O)Nc1c(C)cc(C)cc1C
Cc1cc(C)c(NC(=O)c2cccc(C(F)(F)F)c2)c(C)c1
Cc1cc(C)c(NC(=O)c2ccccc2)c(C)c1
O=C(Nc1ccccn1)C1CC2CCC1C2 (configuration not stated)
Cc1cc(C)cc(NC(=O)C2CC3CCC2C3)c1 (configuration not stated)
Cc1cc(C)c(NC(=O)c2ccc3ccccc3c2)c(C)c1
